Assay results published in publication PMC7862700, “An all-to-all approach to the identification of sequence-specific readers for epigenetic DNA modifications on cytosine”.

Legend:
Assay in all cases: DAPPL (digital affinity profiling via proximity ligation, sequencing); 10 mM Tris-HCl pH 7.5, 50 mM NaCl, 1 mM DTT, 4% glycerol, room temperature, 30 min; GST-TFs on glutathione beads, 16-mer random dsDNA library, 0.1% formaldehyde crosslink after washing; high values mean tight binding
[1] = target: T1, FEV (Homo sapiens, UniProt Q99581 1-238); details: protein: recombinant; tags: N-terminal GST; dsDNA, one strand shown
T1 sequence: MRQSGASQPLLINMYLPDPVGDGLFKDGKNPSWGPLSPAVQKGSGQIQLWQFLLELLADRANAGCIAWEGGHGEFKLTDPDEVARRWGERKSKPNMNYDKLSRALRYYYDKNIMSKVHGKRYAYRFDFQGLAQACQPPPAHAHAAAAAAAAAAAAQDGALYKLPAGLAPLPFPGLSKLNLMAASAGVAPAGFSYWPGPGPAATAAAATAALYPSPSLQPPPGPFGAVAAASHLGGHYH
How it was run: (§1)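 Sequencing on an Illumina NextSeq500 followed washing, crosslinking with 0.1% formaldehyde, proximity ligation (BsaI/T4 ligase, 1 h, 37 °C) and PCR amplification of pools that had been incubated for 30 min at room temperature with 200 nmole of a random double-stranded 16-mer DNA library in Tris/NaCl/DTT/glycerol buffer. Each pool held DNA-barcoded human transcription factors, expressed in yeast as GST fusions and captured on glutathione beads, plus a tag-only sample. Binding signal is a hexamer's read frequency for a factor divided by its frequency in the tag-only sample.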

[2] = target: ETV5 (Homo sapiens, UniProt P41161 1-510); details: protein: recombinant; tags: N-terminal GST; dsDNA, one strand shown
ETV5, sequence (P41161 whole entry): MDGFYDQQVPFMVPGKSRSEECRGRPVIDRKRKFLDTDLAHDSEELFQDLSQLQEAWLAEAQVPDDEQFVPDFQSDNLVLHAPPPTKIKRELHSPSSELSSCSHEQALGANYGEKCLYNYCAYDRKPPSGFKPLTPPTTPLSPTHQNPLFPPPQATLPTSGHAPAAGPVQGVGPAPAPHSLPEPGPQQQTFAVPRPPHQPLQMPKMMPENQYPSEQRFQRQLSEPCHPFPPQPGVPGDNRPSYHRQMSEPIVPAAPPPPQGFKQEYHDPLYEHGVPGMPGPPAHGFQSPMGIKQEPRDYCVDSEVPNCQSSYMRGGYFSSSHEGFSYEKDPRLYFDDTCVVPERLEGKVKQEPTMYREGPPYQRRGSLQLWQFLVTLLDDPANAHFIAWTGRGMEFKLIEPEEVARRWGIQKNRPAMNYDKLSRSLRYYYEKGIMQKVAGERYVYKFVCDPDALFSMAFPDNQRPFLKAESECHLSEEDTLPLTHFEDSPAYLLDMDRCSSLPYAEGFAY
How it was run: as §1

[3] = target: HSF1 (Homo sapiens, UniProt Q00613 1-529); details: protein: recombinant; tags: N-terminal GST; chain copies: 3; dsDNA, one strand shown
HSF1, sequence (Q00613 whole entry): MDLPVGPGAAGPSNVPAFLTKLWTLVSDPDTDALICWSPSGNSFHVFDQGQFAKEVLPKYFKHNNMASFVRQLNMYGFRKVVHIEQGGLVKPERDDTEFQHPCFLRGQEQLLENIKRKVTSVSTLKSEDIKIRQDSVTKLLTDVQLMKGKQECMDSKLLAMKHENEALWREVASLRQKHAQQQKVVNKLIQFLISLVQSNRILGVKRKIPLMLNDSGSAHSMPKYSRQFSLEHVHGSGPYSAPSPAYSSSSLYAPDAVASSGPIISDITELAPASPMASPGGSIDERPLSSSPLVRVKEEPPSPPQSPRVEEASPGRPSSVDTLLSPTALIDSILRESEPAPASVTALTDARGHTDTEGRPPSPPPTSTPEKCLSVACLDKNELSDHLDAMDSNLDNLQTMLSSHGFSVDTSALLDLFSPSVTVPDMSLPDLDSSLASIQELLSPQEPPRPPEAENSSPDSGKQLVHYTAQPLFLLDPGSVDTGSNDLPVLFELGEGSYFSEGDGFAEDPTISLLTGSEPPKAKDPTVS
How it was run: as §1

[4] = target: T2, SPIC (Homo sapiens, UniProt Q8N5J4 1-248); details: protein: recombinant; tags: N-terminal GST; dsDNA, one strand shown
T2 sequence: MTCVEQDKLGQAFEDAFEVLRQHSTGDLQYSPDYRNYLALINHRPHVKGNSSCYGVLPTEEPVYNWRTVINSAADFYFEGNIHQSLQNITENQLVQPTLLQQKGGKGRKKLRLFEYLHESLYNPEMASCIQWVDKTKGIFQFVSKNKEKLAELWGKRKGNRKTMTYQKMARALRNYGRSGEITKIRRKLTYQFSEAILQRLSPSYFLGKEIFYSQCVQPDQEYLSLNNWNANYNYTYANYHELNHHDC
How it was run: as §1

[5] = target: ELF4 (Homo sapiens, UniProt Q99607 1-663); details: protein: recombinant; tags: N-terminal GST; dsDNA, one strand shown
ELF4, sequence (Q99607 whole entry): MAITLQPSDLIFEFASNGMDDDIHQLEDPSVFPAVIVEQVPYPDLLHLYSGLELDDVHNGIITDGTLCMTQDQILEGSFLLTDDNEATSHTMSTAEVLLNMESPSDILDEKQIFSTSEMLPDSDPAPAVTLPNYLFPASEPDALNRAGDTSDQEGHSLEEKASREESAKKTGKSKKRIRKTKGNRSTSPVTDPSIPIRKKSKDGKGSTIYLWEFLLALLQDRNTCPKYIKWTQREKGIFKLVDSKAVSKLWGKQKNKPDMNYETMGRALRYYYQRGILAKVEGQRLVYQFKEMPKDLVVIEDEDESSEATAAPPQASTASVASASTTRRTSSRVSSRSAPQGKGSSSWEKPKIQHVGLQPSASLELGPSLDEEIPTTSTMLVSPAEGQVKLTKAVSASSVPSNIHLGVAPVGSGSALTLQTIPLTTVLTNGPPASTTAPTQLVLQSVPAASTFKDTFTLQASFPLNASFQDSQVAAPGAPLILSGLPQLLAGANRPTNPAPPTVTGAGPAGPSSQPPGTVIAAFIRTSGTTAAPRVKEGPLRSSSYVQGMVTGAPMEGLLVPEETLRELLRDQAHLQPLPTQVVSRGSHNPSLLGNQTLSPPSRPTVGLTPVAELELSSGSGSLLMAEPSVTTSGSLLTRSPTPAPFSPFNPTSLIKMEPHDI
How it was run: as §1

[6] = target: T3, ELK4 (Homo sapiens, UniProt P28324-2 1-405); details: protein: recombinant; tags: N-terminal GST; dsDNA, one strand shown
T3 sequence: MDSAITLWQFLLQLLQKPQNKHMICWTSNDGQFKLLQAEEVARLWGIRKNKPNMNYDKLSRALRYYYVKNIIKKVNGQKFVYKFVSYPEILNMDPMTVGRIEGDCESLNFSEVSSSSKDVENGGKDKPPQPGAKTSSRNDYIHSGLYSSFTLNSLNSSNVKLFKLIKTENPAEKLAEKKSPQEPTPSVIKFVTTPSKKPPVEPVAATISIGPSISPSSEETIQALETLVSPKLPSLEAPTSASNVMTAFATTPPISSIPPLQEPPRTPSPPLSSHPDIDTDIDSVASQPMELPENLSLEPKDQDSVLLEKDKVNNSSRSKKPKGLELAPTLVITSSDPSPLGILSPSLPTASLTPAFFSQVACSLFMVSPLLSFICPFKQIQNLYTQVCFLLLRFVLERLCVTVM
How it was run: as §1

[7] = target: T4, ETV2 (Homo sapiens, UniProt O00321 1-342); details: protein: recombinant; tags: N-terminal GST; dsDNA, one strand shown
T4 sequence: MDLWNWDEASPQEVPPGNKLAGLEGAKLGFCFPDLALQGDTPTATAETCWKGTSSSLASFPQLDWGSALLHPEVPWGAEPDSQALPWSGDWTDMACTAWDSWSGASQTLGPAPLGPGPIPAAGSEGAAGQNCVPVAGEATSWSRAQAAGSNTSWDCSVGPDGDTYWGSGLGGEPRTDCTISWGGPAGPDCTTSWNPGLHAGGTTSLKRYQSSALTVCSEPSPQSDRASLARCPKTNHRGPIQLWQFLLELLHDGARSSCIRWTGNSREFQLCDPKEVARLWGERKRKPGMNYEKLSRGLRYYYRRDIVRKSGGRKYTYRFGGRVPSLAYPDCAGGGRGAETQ
How it was run: as §1

[8] = target: T5, ELF3 (Homo sapiens, UniProt P78545 1-371); details: protein: recombinant; tags: N-terminal GST; dsDNA, one strand shown
T5 sequence: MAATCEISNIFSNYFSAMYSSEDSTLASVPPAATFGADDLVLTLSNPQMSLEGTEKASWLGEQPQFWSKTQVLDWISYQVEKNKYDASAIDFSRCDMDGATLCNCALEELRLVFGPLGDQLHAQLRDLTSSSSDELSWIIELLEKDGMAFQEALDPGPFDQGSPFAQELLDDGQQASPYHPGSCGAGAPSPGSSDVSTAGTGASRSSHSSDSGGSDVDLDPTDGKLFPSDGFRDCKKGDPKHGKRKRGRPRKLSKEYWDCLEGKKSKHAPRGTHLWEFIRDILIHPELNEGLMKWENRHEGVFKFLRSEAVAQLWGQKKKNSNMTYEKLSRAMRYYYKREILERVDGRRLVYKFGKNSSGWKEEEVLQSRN
How it was run: as §1

[9] = target: CRX (Homo sapiens, UniProt O43186 1-299); details: protein: recombinant; tags: N-terminal GST; dsDNA, one strand shown
CRX, sequence (O43186 whole entry): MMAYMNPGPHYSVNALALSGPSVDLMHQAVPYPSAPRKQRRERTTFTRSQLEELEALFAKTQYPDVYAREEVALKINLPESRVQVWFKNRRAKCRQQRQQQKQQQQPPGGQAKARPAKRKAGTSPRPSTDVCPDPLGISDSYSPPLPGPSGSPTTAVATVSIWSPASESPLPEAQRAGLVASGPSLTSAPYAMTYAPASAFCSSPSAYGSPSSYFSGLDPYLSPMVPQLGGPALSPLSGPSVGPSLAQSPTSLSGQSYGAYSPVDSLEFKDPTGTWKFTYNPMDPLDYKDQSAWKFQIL
How it was run: as §1

[10] = target: ETV1 (Homo sapiens, UniProt P50549 1-477); details: protein: recombinant; tags: N-terminal GST; dsDNA, one strand shown
ETV1, sequence (P50549 whole entry): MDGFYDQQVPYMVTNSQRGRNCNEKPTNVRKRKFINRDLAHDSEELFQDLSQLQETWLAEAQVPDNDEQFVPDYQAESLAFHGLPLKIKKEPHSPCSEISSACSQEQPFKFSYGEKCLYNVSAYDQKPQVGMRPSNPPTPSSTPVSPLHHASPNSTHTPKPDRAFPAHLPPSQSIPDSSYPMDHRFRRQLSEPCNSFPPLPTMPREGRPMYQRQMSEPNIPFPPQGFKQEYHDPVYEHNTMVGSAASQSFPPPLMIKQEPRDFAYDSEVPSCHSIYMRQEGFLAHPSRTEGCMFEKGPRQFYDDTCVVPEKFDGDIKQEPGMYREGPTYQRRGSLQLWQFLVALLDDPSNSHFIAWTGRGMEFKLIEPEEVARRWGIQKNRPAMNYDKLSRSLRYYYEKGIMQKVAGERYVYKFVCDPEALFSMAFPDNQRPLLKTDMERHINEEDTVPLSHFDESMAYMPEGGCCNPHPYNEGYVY
How it was run: as §1

[11] = target: T6, ERF (Homo sapiens, UniProt P50548 1-548); details: protein: recombinant; tags: N-terminal GST; dsDNA, one strand shown
T6 sequence: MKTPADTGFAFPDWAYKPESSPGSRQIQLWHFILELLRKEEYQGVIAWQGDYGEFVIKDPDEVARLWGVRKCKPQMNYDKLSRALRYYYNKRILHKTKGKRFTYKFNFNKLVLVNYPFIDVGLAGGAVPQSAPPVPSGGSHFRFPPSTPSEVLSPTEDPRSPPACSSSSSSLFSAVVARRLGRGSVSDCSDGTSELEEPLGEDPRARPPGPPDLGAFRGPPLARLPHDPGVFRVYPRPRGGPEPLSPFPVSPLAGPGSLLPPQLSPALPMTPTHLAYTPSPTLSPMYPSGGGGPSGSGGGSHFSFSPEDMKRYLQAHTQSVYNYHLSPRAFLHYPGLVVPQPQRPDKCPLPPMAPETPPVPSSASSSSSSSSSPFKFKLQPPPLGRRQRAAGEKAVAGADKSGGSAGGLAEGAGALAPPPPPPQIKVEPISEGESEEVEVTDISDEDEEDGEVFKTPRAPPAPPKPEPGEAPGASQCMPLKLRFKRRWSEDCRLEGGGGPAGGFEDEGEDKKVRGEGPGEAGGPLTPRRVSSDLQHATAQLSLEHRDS
How it was run: as §1

[12] = target: T7, ETV3L (Homo sapiens, UniProt Q6ZN32 1-361); details: protein: recombinant; tags: N-terminal GST; dsDNA, one strand shown
T7 sequence: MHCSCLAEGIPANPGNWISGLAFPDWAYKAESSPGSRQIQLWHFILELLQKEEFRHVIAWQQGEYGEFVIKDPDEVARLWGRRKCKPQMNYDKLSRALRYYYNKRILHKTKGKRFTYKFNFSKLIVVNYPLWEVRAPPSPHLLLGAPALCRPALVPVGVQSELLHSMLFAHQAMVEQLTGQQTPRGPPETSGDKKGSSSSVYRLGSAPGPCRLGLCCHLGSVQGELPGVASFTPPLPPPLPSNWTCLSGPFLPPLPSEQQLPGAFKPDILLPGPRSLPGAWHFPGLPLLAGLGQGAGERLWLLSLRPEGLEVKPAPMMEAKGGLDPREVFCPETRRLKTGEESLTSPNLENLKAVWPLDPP
How it was run: as §1

[13] = target: T8, ETS2 (Homo sapiens, UniProt P15036 1-469); details: protein: recombinant; tags: N-terminal GST; dsDNA, one strand shown
T8 sequence: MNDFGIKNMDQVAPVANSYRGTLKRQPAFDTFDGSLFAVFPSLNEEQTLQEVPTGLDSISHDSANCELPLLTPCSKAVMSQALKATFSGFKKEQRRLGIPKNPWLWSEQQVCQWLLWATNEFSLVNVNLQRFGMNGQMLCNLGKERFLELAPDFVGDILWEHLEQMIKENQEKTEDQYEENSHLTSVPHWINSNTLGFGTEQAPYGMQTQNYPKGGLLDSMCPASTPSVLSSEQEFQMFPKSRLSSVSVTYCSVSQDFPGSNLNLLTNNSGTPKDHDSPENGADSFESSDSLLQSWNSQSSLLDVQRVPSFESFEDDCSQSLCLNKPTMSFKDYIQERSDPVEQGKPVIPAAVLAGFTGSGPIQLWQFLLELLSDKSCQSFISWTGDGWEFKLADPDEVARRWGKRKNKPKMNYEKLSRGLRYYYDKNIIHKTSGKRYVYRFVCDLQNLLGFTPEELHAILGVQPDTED
How it was run: as §1

[14] = target: T9, SPDEF (Homo sapiens, UniProt O95238 1-335); details: protein: recombinant; tags: N-terminal GST; dsDNA, one strand shown
T9 sequence: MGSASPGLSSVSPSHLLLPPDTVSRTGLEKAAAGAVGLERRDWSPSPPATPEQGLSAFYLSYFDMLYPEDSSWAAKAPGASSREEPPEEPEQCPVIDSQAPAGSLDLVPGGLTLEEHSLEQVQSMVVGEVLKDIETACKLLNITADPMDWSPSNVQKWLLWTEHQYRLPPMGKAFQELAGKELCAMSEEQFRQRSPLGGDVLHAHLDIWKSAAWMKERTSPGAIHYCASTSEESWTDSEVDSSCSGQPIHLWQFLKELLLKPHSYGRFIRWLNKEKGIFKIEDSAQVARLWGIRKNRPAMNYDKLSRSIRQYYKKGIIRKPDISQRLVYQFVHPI
How it was run: as §1

[15] = target: T10, ETV7 (Homo sapiens, UniProt Q9Y603 1-341); details: protein: recombinant; tags: N-terminal GST; dsDNA, one strand shown
T10 sequence: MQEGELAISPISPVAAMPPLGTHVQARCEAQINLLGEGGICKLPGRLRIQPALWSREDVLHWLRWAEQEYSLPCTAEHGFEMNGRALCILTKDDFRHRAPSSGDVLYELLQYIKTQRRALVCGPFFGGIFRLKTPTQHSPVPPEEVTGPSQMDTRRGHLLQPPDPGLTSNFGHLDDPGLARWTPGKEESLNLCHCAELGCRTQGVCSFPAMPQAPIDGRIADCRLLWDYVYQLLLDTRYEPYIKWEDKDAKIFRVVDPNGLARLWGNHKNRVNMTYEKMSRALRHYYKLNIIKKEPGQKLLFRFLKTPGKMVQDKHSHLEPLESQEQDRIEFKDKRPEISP
How it was run: as §1

[16] = target: T11, ELF5 (Homo sapiens, UniProt Q9UKW6-2 1-255); details: protein: recombinant; tags: N-terminal GST; dsDNA, one strand shown
T11 sequence: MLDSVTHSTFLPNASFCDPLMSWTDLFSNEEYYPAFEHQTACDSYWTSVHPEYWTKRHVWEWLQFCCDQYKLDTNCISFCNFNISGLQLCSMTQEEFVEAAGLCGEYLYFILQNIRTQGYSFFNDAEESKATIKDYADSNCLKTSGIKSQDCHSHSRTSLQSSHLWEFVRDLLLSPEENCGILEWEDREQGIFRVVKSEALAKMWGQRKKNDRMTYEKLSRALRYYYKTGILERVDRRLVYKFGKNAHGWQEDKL
How it was run: as §1

[17] = target: T12, ETV3 (Homo sapiens, UniProt P41162-2 1-143); details: protein: recombinant; tags: N-terminal GST; dsDNA, one strand shown
T12 sequence: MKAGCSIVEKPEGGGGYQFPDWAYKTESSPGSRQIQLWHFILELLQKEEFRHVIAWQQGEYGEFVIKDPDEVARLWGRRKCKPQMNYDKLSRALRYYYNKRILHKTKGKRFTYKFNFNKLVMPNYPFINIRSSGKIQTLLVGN
How it was run: as §1

[18] = target: ETV6 (Homo sapiens, UniProt P41212 1-452); details: protein: recombinant; tags: N-terminal GST; dsDNA, one strand shown
ETV6, sequence (P41212 whole entry): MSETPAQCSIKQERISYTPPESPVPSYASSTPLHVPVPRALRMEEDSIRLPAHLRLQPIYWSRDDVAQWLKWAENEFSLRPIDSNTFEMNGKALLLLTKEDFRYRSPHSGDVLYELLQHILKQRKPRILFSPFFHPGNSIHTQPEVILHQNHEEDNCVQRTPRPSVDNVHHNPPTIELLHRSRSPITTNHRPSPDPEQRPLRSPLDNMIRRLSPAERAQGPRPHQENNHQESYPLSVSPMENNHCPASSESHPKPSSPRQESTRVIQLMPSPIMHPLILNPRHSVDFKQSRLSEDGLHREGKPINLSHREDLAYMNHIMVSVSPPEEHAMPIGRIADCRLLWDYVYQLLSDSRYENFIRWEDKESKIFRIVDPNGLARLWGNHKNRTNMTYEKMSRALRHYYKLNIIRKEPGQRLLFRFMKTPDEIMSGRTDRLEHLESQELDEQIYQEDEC
How it was run: as §1

## ACTTAA
[1]
  binding signal: 1.15 fold enrichment (6-mer frequency, TF over GST control)
[2]
  binding signal: 1.2 fold enrichment (6-mer frequency, TF over GST control)
[3]
  binding signal: 1.67 fold enrichment (6-mer frequency, TF over GST control)
[4]
  binding signal: 1.25 fold enrichment (6-mer frequency, TF over GST control)
[5]
  binding signal: 1.19 fold enrichment (6-mer frequency, TF over GST control)
[6]
  binding signal: 1.14 fold enrichment (6-mer frequency, TF over GST control)
[7]
  binding signal: 1.16 fold enrichment (6-mer frequency, TF over GST control)
[8]
  binding signal: 1.15 fold enrichment (6-mer frequency, TF over GST control)
[9]
  binding signal: 2.66 fold enrichment (6-mer frequency, TF over GST control)
[10]
  binding signal: 1.25 fold enrichment (6-mer frequency, TF over GST control)
[11]
  binding signal: 1.26 fold enrichment (6-mer frequency, TF over GST control)
[12]
  binding signal: 1.16 fold enrichment (6-mer frequency, TF over GST control)
[13]
  binding signal: 1.19 fold enrichment (6-mer frequency, TF over GST control)
[14]
  binding signal: 1.17 fold enrichment (6-mer frequency, TF over GST control)
[15]
  binding signal: 1.27 fold enrichment (6-mer frequency, TF over GST control)
[16]
  binding signal: 1.16 fold enrichment (6-mer frequency, TF over GST control)
[17]
  binding signal: 1.17 fold enrichment (6-mer frequency, TF over GST control)
[18]
  binding signal: 1.21 fold enrichment (6-mer frequency, TF over GST control)
